# Test results: PubChem BioAssay (NCATS)
# Where “and” joins values, the source holds several entries; their conditions need not be identical. Identical values can stand only once. Results filed as inconclusive are left out. For some assays here: Potency and affinity values are given separately. Calls of active or inactive are those of the source. Unless noted, the rule behind the calls is not given here.
# Assays:
# [1] = qHTS Assay for Identifying Gametocytocidal Compounds (AID 743244; active = well fitted curve in the direction sought with a large enough effect; an effect the other way counts as inactive or inconclusive; note: potency is the fitted concentration of half-maximal effect;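 for max response: % is set by controls: 0 for no effect and ±100 for the full control effect; actives lower the fluorescent signal which means gametocytes are killed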); details: P. falciparum 3D7 stage III-V gametocytes, alamarBlue, 72 h; max response: stronger effect = lower value
# Procedure, shortened: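 In this qHTS viability screen, late-stage 3D7 gametocytes are incubated with compound for 72 h, then with alamarBlue for 24 h; reduced resorufin fluorescence marks killing.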
# [2] = qHTS assay for cell viability of HEK293 cells (AID 743288; active = well fitted curve in the direction sought with a large enough effect; an effect the other way counts as inactive or inconclusive; note: nearly all actives have a fitted effect of over 50% in size; note: potency is the fitted concentration of half-maximal effect; for max response: % is set by controls: 0 for no effect and ±100 for the full control effect); details: ATP luminescence (CellTiter-Glo), 18 h; max response: stronger effect = lower value
# Procedure, shortened: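 Quantitative high-throughput screen: compounds were pinned onto parental HEK293 cells (2,000 per well) after a minimum 5 h settling at 37 C, incubated 18 h at 37 C, and intracellular ATP measured by luciferase luminescence.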
# [3] = qHTS assay for cell viability of the p53RE-bla HCT-116 cell line (AID 743292; active = well fitted curve in the direction sought with a large enough effect; an effect the other way counts as inactive or inconclusive; note: % is set by controls: 0 for no effect and ±100 for the full control effect; nearly all actives have a fitted effect of over 55% in size)
# Procedure, shortened: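 ATP-based luminescence, 16 h compound exposure at 37 C, p53RE-bla HCT-116 cells at 4,000/well.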
# [4] = qHTS profiling for inhibitors of Plasmodium falciparum (3D7) proliferation (AID 743322);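 note: infected erythrocytes exposed to compound for 72 h before lysis; 100% = DMSO vehicle wells and 0% = 0.29 µM artemisinin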; details: P. falciparum 3D7 proliferation; at 28.7 µM (top of the series)
# Procedure, shortened: (§1)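 Parasite DNA was quantified by SYBR Green I fluorescence (ex 485, em 535 nm) after overnight lysis in saponin/Triton buffer at room temperature. Cultures at 0.3% parasitemia and 2.5% hematocrit were first exposed to compound for 72 h at 37 C; signals were normalised to artemisinin (0.29 uM) and vehicle wells.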
# [5] = qHTS profiling for inhibitors of Plasmodium falciparum (DD2) proliferation (AID 743323); details: lower = more inhibition; at 28.7 µM (top of the series)
# Procedure, shortened: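 SYBR Green fluorescence (ex 485, em 535 nm) of lysed cultures gives parasite DNA content; wells normalized to artemisinin (0.29 uM) and DMSO controls. Infected red cells: 0.3% parasitemia, 2.5% hematocrit, 72 h, 37 C.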
# [6] = qHTS profiling for inhibitors of Plasmodium falciparum (HB3) proliferation (AID 743324; active = well fitted curve in the direction sought with a large enough effect; an effect the other way counts as inactive or inconclusive;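 note: 100% = DMSO vehicle wells and 0% = artemisinin-treated control wells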); details: Plasmodium falciparum HB3 blood-stage proliferation; at 28.7 µM (top of the series)
# Procedure, shortened: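 SYBR Green fluorescence (485 ex/535 em) of lysed cultures, incubated overnight at room temperature in the dark, quantifies parasite DNA. Infected erythrocytes at 0.3% parasitemia and 2.5% hematocrit were exposed 72 h; values normalized to DMSO and 0.29 uM artemisinin controls.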
# [7] = Ebola virus entry assay, green fluorescence channel
# [8] = Ebola virus entry assay, blue channel fluorescence
# [9] = Ebola virus entry assay, ratio channel
# [10] = Ebola virus entry assay, green channel fluorescence
# [11] = Ebola virus entry assay, reporter ratio channel; AC50: Channel type: primary unless noted; outcome: Channel type: primary unless noted
# [12] = Ebola virus entry assay, blue channel (ratio component)
# [13] = qHTS profiling of the MIPE4 collection as inhibitors of Plasmodium falciparum (3D7) proliferation (AID 743344);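 note: scaled between DMSO vehicle wells and 0.29 µM artemisinin as full inhibition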; details: P. falciparum 3D7 in erythrocytes, SYBR Green DNA fluorescence, 72 h; at 28.5 µM (top of the series) unless noted
# Procedure, shortened: as §1
# [14] = qHTS profiling of the MIPE4 collection as inhibitors of Plasmodium falciparum (DD2) proliferation (AID 743345); details: P. falciparum Dd2 in erythrocytes, SYBR Green DNA, 72 h; at 28.5 µM (top of the series) unless noted
# Procedure, shortened: as §1
# [15] = qHTS profiling of the MIPE4 collection as inhibitors of Plasmodium falciparum (DD2) proliferation (Rep 2) (AID 743346); details: P. falciparum Dd2 in erythrocytes, SYBR Green DNA, 72 h; at 28.5 µM (top of the series) unless noted
# Procedure, shortened: as §1
# [16] = qHTS profiling of the MIPE4 collection as inhibitors of Plasmodium falciparum (HB3) proliferation (AID 743347);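 note: plate controls were DMSO vehicle wells for no effect and artemisinin wells for full effect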; details: P. falciparum HB3 in erythrocytes, SYBR Green DNA, 72 h; at 28.5 µM (top of the series) unless noted
# Procedure, shortened: as §1
# Throughout, for efficacy: 0% is about no effect.
compound,measurement,setting,value
C[C@]12CCC(=O)C(O)=C1CC[C@@H]1[C@@H]2CC[C@]2(C)C(=O)CC[C@@H]12,max response,[1],8.31% (inactive) and 12.3% (inactive)
same,max response,[2],-3.27% (inactive)
same,Potency,[3],inactive
same,remaining parasite growth % (stronger effect = lower value),[4],90.5%
same,"activity, percent of control",[5],71.8%
same,"remaining proliferation (% of control), lower = more inhibition",[6],108%
same,efficacy,[7],-14% (inactive)
same,outcome,[8],inactive
same,outcome,[9],inactive
same,outcome,[10],inactive
same,outcome,[11],inactive
same,outcome,[12],inactive
Nc1ccncc1,max response,[1],0.934% (inactive) and 25.7% (inactive)
same,max response,[2],-3.71% (inactive)
same,Potency,[3],inactive
same,efficacy,[7],-10% (inactive)
same,outcome,[8],inactive
same,outcome,[9],inactive
same,outcome,[10],inactive
same,outcome,[11],inactive
same,outcome,[12],inactive
COC(=O)Nc1nc2ccc(C(=O)C3CC3)cc2[nH]1,efficacy,[7],69.7% (inactive)
same,AC50,[8],8.91 µM (active)
same,AC50,[9],7.94 µM (active)
same,AC50,[11],7.94 µM (active)
CC1=C(/C=C/C(C)=C/C=C/C(C)=C/C(=O)Nc2ccc(O)cc2)C(C)(C)CCC1,efficacy,[7],-119% (inactive)
same,AC50,[8],39.8 µM (active)
same,outcome,[9],inactive
same,AC50,[11],39.8 µM (active)
Cc1cc(OCCOCC[N+](C)(C)Cc2ccccc2)ccc1C(C)(C)CC(C)(C)C,efficacy,[7],-204% (inactive)
same,AC50,[8],8.91 µM (active)
same,AC50,[9],3.98 µM (active)
same,AC50,[11],3.98 µM (active)
Oc1cccc2cccnc12,Potency,[1],11.2 µM (active) and 25.1 µM (active)
same,max response,[2],-19.7% (inactive)
same,Potency,[3],inactive
same,efficacy,[7],-17.8% (inactive)
same,outcome,[8],inactive
same,outcome,[9],inactive
same,outcome,[10],inactive
same,outcome,[11],inactive
CC1(CN2CCC(n3c(=O)[nH]c4ccccc43)CC2)OCc2ccccc2-n2cccc21 (stereo not drawn),efficacy,[7],64.1% (inactive)
same,AC50,[8],20 µM (active)
same,AC50,[9],15.8 µM (active)
same,AC50,[11],15.8 µM (active)
COc1ccccc1N1CCNCC1,max response,[1],13.1% (inactive) and 8.67% (inactive)
same,efficacy,[7],33.5% (inactive)
same,outcome,[8],inactive
same,outcome,[9],inactive
same,outcome,[10],inactive
same,outcome,[11],inactive
CCCCC(CC)CN=C(N)NC(N)=NCCCCCCN=C(N)NC(N)=NCC(CC)CCCC (stereo not drawn),efficacy,[7],-201% (inactive)
same,AC50,[8],11.2 µM (active)
same,outcome,[9],inactive
same,outcome,[11],inactive
Cn1cc(C2=C(c3cn(C4CCN(Cc5ccccn5)CC4)c4ccccc34)C(=O)NC2=O)c2ccccc21,remaining parasite growth % (stronger effect = lower value),[4],94.2%
same,"activity, percent of control",[5],70%
same,"parasite growth, % of DMSO control",[13],11.5%
same,"parasite growth remaining, % of DMSO control (lower = more inhibition)",[14],19.9%
same,"parasite growth, % of control (lower = inhibition)",[15],21.1%
same,"growth, % of control",[16],6.8%
same,efficacy,[7],36.4% (inactive)
same,outcome,[8],inactive
same,outcome,[9],inactive
same,outcome,[10],inactive
same,outcome,[11],inactive
NCCc1cc(O)c(O)cc1O,max response,[1],0.974% (inactive)
same,efficacy,[7],-42% (inactive)
same,AC50,[8],25.1 µM (active)
same,outcome,[9],inactive
same,outcome,[10],inactive
same,AC50,[11],39.8 µM (active)
CN1C[C@H](CNC(=O)OCc2ccccc2)C[C@@H]2c3cccc4c3c(cn4C)C[C@H]21,max response,[1],-4.3% (inactive)
same,efficacy,[7],74.4% (inactive)
same,AC50,[8],6.31 µM (active)
same,AC50,[9],3.98 µM (active)
same,AC50,[11],3.98 µM (active)
C[C@H]1O[C@@H](O[C@H]2[C@@H](O)C[C@H](O[C@H]3[C@@H](O)C[C@H](O[C@H]4CC[C@@]5(C)[C@H](CC[C@@H]6[C@@H]5CC[C@]5(C)[C@@H](C7=CC(=O)OC7)CC[C@]65O)C4)O[C@@H]3C)O[C@@H]2C)C[C@H](O)[C@@H]1O,max response,[1],-3.93% (inactive)
same,Potency,[2],0.0562 µM (active)
same,efficacy,[7],-46.6% (inactive)
same,AC50,[8],1.41 µM (active)
same,AC50,[9],0.708 µM (active)
same,AC50,[11],0.708 µM (active)
